# According to PubChem BioAssay (NCI):
# About 79,000 compounds went through this panel and 15% of them were active in at least one assay; those are over-represented in the sample as a whole. Active and inactive are the calls of the source. Cut-off read from the data, not from the text of the source: active = growth inhibition above about 70%; inactive = the rest.
# Assay: NCI Yeast Anticancer Drug Screen. Data for the bub3 strain (AID 167)
# Details: S. cerevisiae bub3 mutant strain, at 50.0 µM, stronger effect = higher value
# Summary of the method: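 Compounds were applied to a genetically altered yeast strain carrying a cell-cycle control defect. Growth inhibition was scored against vehicle-treated controls.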
row,Compound,growth inhibition
1,N#Cc1c(C#N)c(-c2cccc([N+](=O)[O-])c2)n(-c2ccccc2)c1N,-16.6% (inactive)
2,Nc1ncnc(N)c1NC(=O)CCCCc1ccccc1,1.4% (inactive)
3,CC1=C2CC[C@@]3(C)C(=CCC3O)C2(C)CCC1=O (some centres undefined),-8.9% (inactive)
4,O=C1c2ccccc2-c2nc3cc4ccccc4cc3nc21,11.4% (inactive)
5,CCC(CC)C(=O)OCCOc1ccccc1,19.4% (inactive)
6,CN1CCN(C(=O)Nc2ccc(N=Nc3ccccc3)cc2)CC1,16.8% (inactive)
7,Cc1cc2c(cc1C)NS(=O)(=O)N2,4.9% (inactive)
8,CC(C)/C=C\C(=O)CC(C)C,17.4% (inactive)
9,CC(C)=NOC(=O)Nc1cccc2c1OCO2,-35.5% (inactive)
10,CC(C)NC(=O)Nc1cccc(Cl)c1,-23.2% (inactive)
11,CN=C(c1ccccc1)N(O)c1ccccc1,-1.65% (inactive)
12,C=CC(=O)NC1CCCCC1,-6.8% (inactive)
13,O=c1c2c(-c3ccccc3)c3ccccc3nc2cnn1-c1ccccc1,-24.9% (inactive)
14,CC(C)CN(CC(C)C)C(=O)C1CCCC[C@@H]1C(=O)O (some centres undefined),16.4% (inactive)
15,C=CCOC(=O)Nc1ccc(C)c(NC(=O)OCC=C)c1,-12.6% (inactive)
16,CCOP(=O)(OCC)C(Cc1ccc(OC)c(OC)c1)N=C(c1ccccc1)c1ccccc1 (centres undefined),-7.55% (inactive)
17,c1ccc(-c2ccccc2N=C2N=NN=N2)cc1,-13.6% (inactive)
18,S=C1c2cc(Cl)ccc2NC(=NC2CCCC2)C2CSCN12 (centres undefined),33.3% (inactive)
19,CCOC(=O)/C(C#N)=C/Nc1c(C)n(C)n(-c2ccccc2)c1=O,-0.85% (inactive)
